Screening results (PubChem BioAssay)
Pf growth 96h – inhibits malaria parasite growth, 96 h. 320,000 tested, 6.9% active. AID 504834. P. falciparum luciferase reporter growth, 96 h. Potency, µM (series often up to 28.7 µM), inactives show top-dose activity change, negative = inhibition, hits mostly inhibitors; further: potency means the concentration at half of the fitted maximal effect
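96 h incubation, 37 C, 5% CO2, of luciferase-reporter P. falciparum-infected RBCs (2% hematocrit, 0.05% parasitemia final) with test compounds; endpoint luminescence.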
Sm TGR inh – blocks Schistosoma mansoni thioredoxin glutathione reductase; purified TGR, DTNB reduction, TNB absorbance 405 nm; Potency, µM (series often up to 114 µM), without a hit: top-dose activity change, negative = inhibition, hits mostly inhibitors; 360,000 tested, 3% active; AID 485364; further: potency means the concentration at half of the fitted maximal effect; nearly all actives have a fitted effect of over 60% in size
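Kinetic colorimetric format: TGR-catalysed, NADPH-driven DTNB reduction monitored via TNB absorbance. Enzyme dispensed at 20 nM; compound exposure 15 min at room temperature before reaction start.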
HCMV inh – human cytomegalovirus inhibition | HFF cells, HCMV-luciferase reporter, 72 h; hits give low values | activity change, negative = inhibition, % at 57.5 µM | 410,000 tested, 4.5% active; in the data active means activity change below about -60%; inconclusive means no clear call, values can overlap the other calls; inactive means above about -39%
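After 16 h attachment at 37C, HFF cells received test compound and HCMV-luciferase (1 PFU/cell); reporter luminescence read 72 h later, data normalized against buffer-only and known inhibitor Salinomycin.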
Giardia FBPA inh – blocks Giardia fructose-bisphosphate aldolase activity | A8B2U2 | purified Giardia FBPA | Potency, µM (top dose mostly 59.6 µM), for inactives: at the top dose activity, negative = inhibition, usual class: inhibitors | 290,000 tested, 0.71% active; further: potency means the concentration at half of the fitted maximal effect; nearly all actives have a fitted effect of over 55% in size
Target sequence (A8B2U2 whole entry, looked up): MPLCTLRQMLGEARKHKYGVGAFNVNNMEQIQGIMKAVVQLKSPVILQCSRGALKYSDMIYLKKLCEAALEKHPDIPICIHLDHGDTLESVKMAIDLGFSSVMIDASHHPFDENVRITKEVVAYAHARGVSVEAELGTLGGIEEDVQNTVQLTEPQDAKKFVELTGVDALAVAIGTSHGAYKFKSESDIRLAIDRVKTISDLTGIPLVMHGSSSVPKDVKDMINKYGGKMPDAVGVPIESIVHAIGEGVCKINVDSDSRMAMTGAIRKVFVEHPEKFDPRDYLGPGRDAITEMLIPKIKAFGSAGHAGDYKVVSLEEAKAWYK
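40 nM FBPA preincubated 10 min at RT with compound (up to 57.5 uM final), then substrate plus GAPDH/TPI/NAD/arsenate coupling and diaphorase/resazurin added. Fluorescence read after 20 min at RT, 525/598 nm.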
Pf growth 48h – inhibits P. falciparum growth in the first generation, 48 h. P. falciparum luciferase growth in erythrocytes, 48 h. Potency, µM (top dose mostly 28.7 µM), for inactives: at the top dose activity change, negative = inhibition, hits mostly inhibitors. 310,000 tested, 5.9% active; further: potency means the concentration at half of the fitted maximal effect
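Firefly luciferase activity from engineered P. falciparum reports growth; inhibitors lower the luminescent signal. Cultures contained 2% hematocrit erythrocytes at 0.1% final parasitemia.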
An asterisk follows results filed as active; i = inactive; ? = inconclusive; nt = no result given; ! = not active in a repeat; [ ] = remark or other dose. Shown are actives, neighbours in structure and some others; about 14% of the full set was active somewhere. Unless noted, the call rests on the fitted dose curve; in most records, active means well fitted curve in the direction sought with a large enough effect; inconclusive means small, poorly fitted or top-dose-only effect, or another doubt; inactive means no such curve, though single readings can be large; an effect the other way counts as inactive or inconclusive. On the % scale 0 is the no-effect control and ±100 the full control effect.

SMILES	Pf growth 96h	Sm TGR inh	HCMV inh	Giardia FBPA inh	Pf growth 48h
NC(=O)c1ccc(-n2nnnc2SCC(=O)c2ccc(O)c(O)c2)cc1	?	-3%	-100*	-5%	31%
CCCCn1c(NC(C)CC)nc2c1c(=O)[nH]c(=O)n2C (centres undefined)	4.7µM*	-1%	-2	7%	?
Cc1ccc(S(=O)(=O)n2nc(OC(=O)c3c(-c4ccccc4Cl)noc3C)cc2N)cc1	2.1µM*	4%	21	3%	11%
O=C(CCN1CCN(c2ccc([N+](=O)[O-])cc2)CC1)c1ccc(Cl)cc1	17%	?	-12	-7%	10%
CC(NC(=O)CN(C)Cc1cccc(Cl)c1)c1ccccc1 (centres undefined)	6%	4%	-23	nt	-8%
CN1CCN(C(=O)c2ccc3c(c2)S(=O)(=O)c2ccccc2C3=O)CC1	-1%	-17%	-62*	1%	8%
COc1ccc(N2C3=C(CC4=C2CCCC4=O)C(=O)CCC3)cc1	12µM*	40µM*	?	2%	?
COC1CCCN(C(=O)c2cccc(OC3CCN(S(C)(=O)=O)CC3)c2)C1 (centres undefined)	?	11%	0	-3%	32%
CCCN1Cc2cccc(C(=O)NCCc3cccc(C)c3)c2C1=O	118%	0%	-31	7%	?
CCN(CC)Cc1nc2c(c(=O)[nH]1)C1(CCCC1)Cc1ccccc1-2	12µM*	14%	26	0%	?
CCCCCCN(C(=O)CCCCCN1C(=O)NC(c2ccc([N+](=O)[O-])cc2)C(C(=O)OCc2ccccc2)=C1C)C(C(=O)NCCCC)C1CCCCC1 (centres undefined)	nt	nt	-9	nt	nt
O=S(=O)(c1cccc(F)c1)N1CCN(c2nc(-c3cccnc3)nc3ccccc23)CC1	nt	nt	-37	nt	nt
COCCN(C(=O)CCc1ccccc1OC)c1nnc(-c2cccnc2)s1	?	14%	-61*	-8%	?
O=C(c1cc2c(s1)-c1ccccc1S(=O)(=O)C2)N1CCN(Cc2ccccc2)CC1	69%	-8%	-74*	-15%	nt
CCc1ccc(C(O)c2ncc(-c3ccc(C)cc3)[nH]2)cc1 (centres undefined)	nt	nt	-33	nt	nt
NNC(=O)c1cc2cc(OC(F)(F)F)ccc2[nH]1	?	21%	2	-8%	?
Cc1ccc(N2C(=O)C3CC(c4ccccc4)=C4C5C=CC(C6C(=O)N(c7ccc(C)cc7)C(=O)C56)C4C3C2=O)cc1 (centres undefined)	?	6%	-24	-9%	13µM*
CC(C)Oc1cccc(C(=O)C2CCCN(Cc3cccn3-c3cccnc3)C2)c1 (centres undefined)	12µM*	?	4	-1%	?
c1cc2c3c(cccc3c1)NC(c1ccc3c(c1)OCO3)N2	?	18µM*	78	-28%	nt
Cc1cc(C)c(C(=O)/C=C/c2cccc3ccccc23)c(=O)[nH]1	?	-14%	-104*	-3%	?
CN(Cc1cnc2nc(N)nc(N)c2n1)c1ccc(C(=O)NC(CCC(=O)O)C(=O)O)cc1 (centres undefined)	nt	nt	-97*	6%	nt
O=C(Cc1cccs1)N1CCC(c2nc3c(nnn3Cc3ccc(F)cc3)c(=O)[nH]2)CC1	1%[5.75 µM]	-9%	-95*	4%	?
CC(C)(C)NC(=O)C(c1ccc(O)cc1)N(Cc1ccccc1)C(=O)CCC(=O)Nc1nccs1 (centres undefined)	-6%	6%	-20	1%	-3%
O=C(O)c1cccc(N/N=C/c2ccc(F)c(F)c2)c1	i	-9%	33	-1%	i
CCCC(=O)N1CCCC(c2cc(C(=O)NCc3ccccc3)no2)C1 (centres undefined)	nt	nt	30	nt	nt
SMILES	Pf growth 96h	Sm TGR inh	HCMV inh	Giardia FBPA inh	Pf growth 48h
CC(=O)NC(=S)Nc1ccc(NC(=O)c2cccs2)cc1	0%	-30%	19	-4%	?
CCOC(=O)CNC(=O)CSc1ncnc2c1cnn2-c1ccc(C)cc1	8.3µM*	3%	-8	-1%	15%
NC(N)=N/N=C/c1ccc(OS(=O)(=O)c2ccccc2)cc1	-14%	4%	-82*	1%	2.1µM*
COc1cc(C(=O)OCC(C)=O)cc(NC(=O)c2ccco2)c1OC	-18%	2%	-69*	1%	5%
CCOC(=O)c1c(C)n(-c2ccccc2)c2ccc(OC(=O)c3ccc(OCC)c(OCC)c3)cc12	nt	7%	-3	nt	nt
Cc1c(C(=O)NCc2ccc(Cl)c(Cl)c2)sc(=O)n1Cc1ccc(S(=O)(=O)N(C)C)cc1	nt	nt	-16	nt	nt
N=C1C(c2nc3ccccc3[nH]2)=C(O)CN1NC(=O)COc1cccc(F)c1	-17%	3%	nt	2%	8%
CC(C)C[C@H]1CNC(=S)N1CC1CCCN1C[C@H](Cc1ccc(O)cc1)N1C[C@H](Cc2ccccc2)N(CC2CCCCC2)C1=S (some centres undefined)	nt	nt	-62*	nt	nt
COc1ccc(C(=O)Nc2ccc3nc4n(c(=O)c3c2)CCCCC4)cc1OC	nt	-1%	4	nt	nt
CCCCCCC(O)(c1ccccc1)C(CN1CCOCC1)c1ccccc1 (centres undefined)	3%	0%	-76*	-14%	3.3µM*
CCCCCCn1c(SCCCC)nc2c1c(=O)[nH]c(=O)n2C	3.3µM*	-13%	85	-1%	?
Nc1nccnc1C(=O)OCC(=O)Nc1ccc2[nH]c(=O)[nH]c2c1	17%	-7%	-15	nt	33%
O=c1ccc2ccc(O)c(O)c2o1	nt	nt	nt	10µM*	nt
O=C1/C(=C/c2ccccc2F)SC(=S)N1CC(=O)N1CCCCC1c1cccnc1 (centres undefined)	15µM*	1%	-76*	nt	-7%
CC(NC(=O)C1CC(=O)N(c2ccc3c(c2)OCCO3)C1)c1ccccc1 (centres undefined)	nt	nt	-11	nt	nt
Cc1cccc(NC(=O)CSc2nc(=O)n(CCN3CCOCC3)c3c2CCC3)c1C	nt	9%	-36	nt	nt
O=C(c1cc(COc2ccc(F)cc2F)on1)N1CC2C[C@@H]3CC1C[C@H](C2)C3	?	-1%	49	1%	?
CC(C)CCNC(=O)C(CC(C)C)N(Cc1ccc2c(c1)OCO2)C(=O)c1snc(C(N)=O)c1N (centres undefined)	60%	nt	15	-12%	?
Fc1ccc(CNc2ncccn2)cc1	-21%	6%	-24	4%	18%
O=c1c2ccccc2[nH]c(=S)n1CCCN1CCN(c2ccccc2F)CC1	?	-2%	-63*	10%	8%[0.00184 µM]
CN1CCc2cc3c(c4c2[C@H]1[C@H](O)c1ccccc1-4)OCO3	?	-8%	-71*	?	1.7µM*
COc1ccc(O)c(C(=O)C2c3ccccc3C(=O)N2c2ccc(C)cc2)c1 (centres undefined)	1.5µM*	0%	66	?	?
O=C(CSc1nnc(-c2ccc(F)cc2)c2ccccc12)Nc1ccccc1	-22%	7%	-63*	3%	-20%
COc1ccccc1N(Cc1ccccc1)S(=O)(=O)c1cccc(C(=O)Nc2ccccn2)c1	9.3µM*	-15%	?	nt	10µM*
CCOC(=O)c1cc(NC(=O)Nc2cc(C)ccn2)c(C)nc1C	34%	-3%	-65*	13%	16%
CC(C)N(Cc1cc2ccccc2[nH]c1=O)C(=O)c1cccnc1	18%	-30%	39	0%	47%
CCOc1ccccc1Oc1cn[nH]c1-c1ccc(O)cc1O	9.3µM*	7%	-78*	-17%	8.3µM*
